IL-1B inflam inh: inhibitors of inflammasome signaling (IL-1 beta secretion); activity change, % at 57.5 µM; THP-1 LPS/ATP IL-1B secretion, AlphaLISA, 16 h; hits give low values; actives 4.7% (n = 360,000); in the data active = activity change below about -50%; inconclusive = mostly about -30% to -49%
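THP-1 cells pretreated 1 hr with compounds (up to 57.5 uM final), then stimulated with LPS (250 ng/mL final) plus ATP (1.25 mM final); secreted IL-1B measured by AlphaLISA after 16 hr, decreased signal indicating inhibition.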
HT1080NT lethal: kills 2HG-producing HT-1080-NT fibrosarcoma cells. HT-1080-NT fibrosarcoma viability, CellTiter-Glo ATP luminescence, 48 h. Potency, µM (series often up to 46.1 µM), for inactives: at the top dose activity, negative = less viability, hits mostly cytotoxic. actives 1.6% (n = 360,000);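 also: NT is the 2HG producing partner of a matched IDH1 knockdown line; potency is read from the fitted curve at half-maximal effect; 0% = DMSO-treated cells and -100% = media-only wells without cells; nearly all actives have a fitted effect of over 55% in size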
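A 48-hour cytotoxicity screen used HT-1080-NT cells plated 2 hours before compound delivery. ATP-based CellTiter-Glo luminescence measured viability, normalized to DMSO and no-cell controls.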
TDP1 cell CPT: DT40-hTDP1 cell growth loss with CPT; chicken DT40 Tdp1-/-;hTDP1 cells + 20 nM CPT, ATP luminescence, 48 h; Potency, µM (highest dose often 46.2 µM), inactives show at the top dose activity change, negative = growth inhibition, usual class: inhibitors; actives 12% (n = 420,000); also: potency is read from the fitted curve at half-maximal effect; nearly all actives have a fitted effect of over 55% in size
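Cell growth measured by CellTiter-Glo luminescence after a minimum 48 h, 37 C compound exposure with 20 nM CPT in Tdp1-knockout DT40 cells stably expressing hTDP1, seeded 400/well; qHTS titration format.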
TDP1 cell noCPT: qHTS for Inhibitors of human tyrosyl-DNA phosphodiesterase 1 (TDP1): qHTS in cells in absence of CPT; DT40 Tdp1-/- hTDP1 cells, no CPT, ATP luminescence, 48 h; Potency, µM (series often up to 46.2 µM), for inactives: at the top dose activity change, negative = growth inhibition, most hits filed as inhibitors; actives 15% (n = 420,000); AID 686978, 2013; also: potency is read from the fitted curve at half-maximal effect; nearly all actives have a fitted effect of over 55% in size
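Growth kinetics read by CellTiter-Glo luminescence after ≥48 hr at 37 °C. Cells: DT40 Tdp1-/- stably carrying human TDP1, 400 per well, compound exposure in the absence of CPT (DMSO vehicle).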
HT1080 IDH1KD tx: toxicity to HT-1080 IDH1 knockdown cells (counter line); HT-1080 IDH1 knockdown viability, ATP luminescence, 48 h; Potency, µM (top dose mostly 46.1 µM), for inactives: top-dose activity, negative = toxicity, hits mostly cytotoxic; actives 2% (n = 360,000); AID 686971;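 also: potency is read from the fitted curve at half-maximal effect; 0% = DMSO wells and -100% = cell-free medium wells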
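% activity derives from luminescence (CellTiter-Glo), normalised to DMSO and no-cell wells. HT-1080-IDH1KD cells, 750/well, had 48 h compound exposure at 37 °C.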
The depositor's hits bear a star; ? = inconclusive; . = no result given; [ ] = another dose, or the depositor's remark. Rows were chosen to be rich in hits. Some 19% of all compounds tested hit in one or more screens of this group. Unless noted, calls follow the shape of the dose curve; as a rule, active = well fitted curve in the direction sought with a large enough effect; inconclusive = small, poorly fitted or top-dose-only effect, or another doubt; inactive = no such curve, though single readings can be large; an effect the other way counts as inactive or inconclusive. Unless noted, % is scaled to controls: 0 for no effect and ±100 for the full control effect.

SMILES	IL-1B inflam inh	HT1080NT lethal	TDP1 cell CPT	TDP1 cell noCPT	HT1080 IDH1KD tx
COc1cccc(CC(NC(C)=O)C(=O)NC2CCN(c3c(Cc4ccccc4)c(C)nc4ncnn34)CC2)c1 (centres undefined)	-5	5%	-9%	-3%	-2%
CCN1CCN(c2sc(S(C)(=O)=O)nc2S(=O)(=O)c2ccc(C)cc2)CC1	-85*	8%	?	15µM*	3%
CCN1CCN(Cc2cccc(Oc3ccccc3)c2)CC1	-12	1%	-15%	-15%	11%
CCOC(=O)C1=C(N)Oc2cc(O)ccc2C1c1cccc(Cl)c1 (centres undefined)	5	9.2µM*	?	?	7.3µM*
COC(=O)[C@@]12C[C@@H](CC(=O)NCCC(C)C)C(=O)N(Cc3ccccc3)C1=CCC(C)(C)C2	?	0%	?	?	-10%
COc1cccc(CN(C)C(=O)C2CCCN(C(=O)c3ccc(Cl)cc3)C2)c1 (centres undefined)	12	-2%	21µM*	?	5%
Cc1oc2c(cc(NS(=O)(=O)c3ccc(C(C)C)cc3)c3ccccc32)c1C(=O)O	39	-13%	-16%	19%	-10%
O=C(NNC(=O)c1ccccc1-n1cccc1)c1ccc(Cl)cc1	10	12%	5%	-11%	8%
Cc1ccc(CCNS(=O)(=O)c2ccc3c(c2)NC(=O)CCS3)cc1	11	3%	?	?	-10%
Cc1cccc(NC(=O)CNC(=O)Cn2cc(C(F)(F)F)cc(Cl)c2=O)c1C	1	14%	-23%	-6%	20%
CC(=O)c1ccc(S(=O)(=O)N2CCC(C(=O)Nc3ncc(C)s3)CC2)cc1	36	11%	-8%	-5%	6%
Cc1ccc(NC(=O)CCCn2c(=O)c3cccn3c3ccccc32)cc1C	.	.	16µM*	12µM*	.
CCOc1ccc(-c2nc(N)ncc2-c2ccc(OC)cc2)c(O)c1	-8	-8%	?	?	1%
CC1CC(C)(C)N(C(=O)CSc2ccc(-c3ccc(F)cc3)nn2)c2ccccc21 (centres undefined)	-90*	?	?	22µM*	?
CCN(CC)S(=O)(=O)c1ccc2oc(C(=O)NCc3ccccc3OC)c(C)c2c1	.	.	7.3µM*	10µM*	.
CCOC(=O)CCN	27	13%	2%	-11%	8%
Cc1ccc(-n2sc3ccccc3c2=O)cc1S(=O)(=O)N1CCCCC1	-106*	?	2.3µM*	2.9µM*	?
O=C(O)c1ccc(S(=O)(=O)N2CCCCCCC2)cc1	-12	5%	3%	-5%	-2%
Clc1ccc(CN2CCC(Cc3ccccc3)CC2)cc1	-96*	1%	-29%	?	-15%
OC(Cc1cccc(Br)c1)c1ncc(-c2ccccc2C(F)(F)F)[nH]1 (centres undefined)	3	?	?	?	?
COc1cccc(CN2CCN(Cc3cccc(Oc4ccccc4)c3)CC2)c1OC	-3	-23%	?	-26%	-30%
Cc1noc(C)c1C(=O)Nc1ccc(-c2nnc3n2CCCCC3)cc1	-5	14%	-17%	-6%	-1%
Cc1ccc(NC(=O)C2CCN(c3nnc(-n4cccc4)s3)CC2)cc1Cl	.	.	-13%	-15%	.
Cc1cccc(CSCc2ccc(C(=O)NCCc3ccccc3)o2)c1	.	.	?	13µM*	.
N#Cc1cccc(NC(=O)c2cc(C3CCCCN3C(=O)CCCc3ccccc3)on2)c1 (centres undefined)	?	4%	23µM*	?	-6%
O=C(Nc1cccc2ccccc12)c1csc(COCCO)n1	-3	-28%	-58%	-45%	-25%
